Experimental data: PubChem BioAssay AID1851 (National Center for Advancing Translational Sciences (NCATS), 2009)
In all, about 16,000 compounds went through this assay and about 5,700 (36%) were called active. About 24% were inconclusive and are not listed. The list shows a part of the results. Values without a mark were called inactive. Calls follow the shape of the dose curve; as a rule, active = well fitted curve in the direction sought with a large enough effect; inconclusive = small, poorly fitted or top-dose-only effect, or effect the other way; inactive = no such curve, though single readings can be large or run the other way.

Target: Cytochrome P450 1A2 (Homo sapiens) (UniProt P05177)
Sequence (P05177 whole entry, looked up): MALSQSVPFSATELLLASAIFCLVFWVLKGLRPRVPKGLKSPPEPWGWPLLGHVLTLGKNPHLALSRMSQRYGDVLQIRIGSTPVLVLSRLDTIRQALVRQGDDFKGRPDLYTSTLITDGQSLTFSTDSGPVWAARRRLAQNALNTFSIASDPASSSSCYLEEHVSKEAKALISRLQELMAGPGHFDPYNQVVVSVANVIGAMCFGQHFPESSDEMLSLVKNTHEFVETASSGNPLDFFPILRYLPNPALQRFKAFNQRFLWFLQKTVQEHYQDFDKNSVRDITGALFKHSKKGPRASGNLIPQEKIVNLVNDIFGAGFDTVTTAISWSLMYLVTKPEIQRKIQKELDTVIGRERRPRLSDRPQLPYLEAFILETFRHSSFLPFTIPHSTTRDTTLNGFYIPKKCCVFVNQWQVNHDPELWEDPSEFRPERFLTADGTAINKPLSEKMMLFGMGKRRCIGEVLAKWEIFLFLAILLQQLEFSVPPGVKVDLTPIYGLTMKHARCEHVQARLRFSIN
Test: Cytochrome panel assay with activity outcomes
Details: recombinant CYP, pro-luciferin dealkylation, luminescence, p450-cyp1a2; series mostly up to 57.1 µM; activity, negative = inhibition: at the top concentration
% is scaled to controls: 0 for no effect and ±100 for the full control effect.

SMILES | activity, negative = inhibition | AC50
CO[C@H]1COC(=O)[C@@H](C)COC(=O)[C@@H](COCc2ccccc2)NC(=O)C/C=C\[C@H]1C | 3.03% [at 11.4 µM] | –
C/C(=N\NC(=O)c1[nH]c2c([N+](=O)[O-])cc(C)cc2c1-c1ccccc1)c1cccnc1 | – | 1.26 µM (active)
CCOc1ccc2nc(N3CCCCCC3)sc2c1 | – | 2.82 µM (active)
COC(=O)Nc1nc2ccc(SC(C)C)cc2[nH]1 | – | 0.501 µM (active)
O=C(O)c1ccc2c3c1cccc3c(=O)n1c3ccccc3nc21 | – | 15.8 µM (active)
COc1ccc(NC(=O)C2(c3ccc(NC(=O)c4ccc(C)cc4)cc3)CCCC2)cc1 | 5.17% | –
COCCn1c(=O)c(CCc2ccccc2)nc2cnc(Oc3ccc(OC)cc3)nc21 | – | 15.8 µM (active)
CCSc1nc2c(c(=O)[nH]1)C(c1ccccn1)C1=C(CC(C)(C)CC1=O)N2 (configuration not stated) | -27.4% | –
CC1(C)CC(=O)C2=C(C1)N(Cc1ccccc1)C(=O)C2(O)C(F)(F)F (configuration not stated) | 6.23% | –
N#CCSc1ncnc2c1cnn2CCO | – | 15.8 µM (active)
CCOC(=O)/C(C#N)=C\N(C)C | -18.7% | –
CCCN1CC=C2C(C#N)=C(N)C(C#N)(C#N)C(c3cc(OC)ccc3OC)C2C1 (configuration not stated) | – | 31.6 µM (active)
CN(C)c1ccc(-c2ccc3ncnc(NC4CC4)c3c2)cc1 | – | 0.2 µM (active)
CCOC(=O)c1[nH]c(C)c(C)c1C | – | 0.501 µM (active)
Cc1ccc(C)c(/C(O)=C2\C(=O)C(=O)N(Cc3cccnc3)C2c2cccnc2)c1 (configuration not stated) | – | 25.1 µM (active)
COCCn1c(=O)c(-c2cccs2)nc2cncnc21 | – | 3.16 µM (active)
CCn1ccc(C(=O)NC2C(=O)N3C(C(=O)O)=C(C)CSC23)n1 (configuration not stated) | 10% | –
CCCCN(C)S(=O)(=O)c1ccc(C(=O)Nc2nnc(CSC)o2)cc1 | 5.83% | –
Cc1ccc(S(=O)(=O)N2CCOCC2)cc1NC(=O)COC(=O)CCC(=O)c1cccs1 | -17.9% | –
CC1(CC(=O)O)O[C@H]2CCCCC[C@H]2O1 (some centres not stated) (tested in a mixture with another compound) | -0.0273% [at 11.4 µM] | –
Cc1ccc(Sc2nc(-c3ccccc3)ccc2C#N)cc1 | – | 2.82 µM (active)
N[C@@H](Cc1[nH]nc2ccccc12)C(=O)O | -19.1% [at 11.4 µM] | –
CO[C@@H]1COC(=O)[C@H]2CCCN2C(=O)[C@@H](C)COC(=O)CCC[C@H]1C | 6.36% [at 11.4 µM] | –
COc1ccc(CNc2ncncc2-c2ccc(C(=O)N(C)C)cc2)c(OC)c1 | – | 15.8 µM (active)

SMILES | activity, negative = inhibition | AC50
O=C(CSc1ccccc1)Nc1ccc(N2CCN(c3ccccc3)CC2)c(F)c1 | 11.6% | –
O=[N+]([O-])c1ccc(C2=Nn3c(nnc3-c3ccc(Cl)cc3)SC2)o1 | – | 0.158 µM (active)
Cc1ccc(-c2nnc(-c3ccccc3S(=O)(=O)Cc3ccc(Cl)cc3)o2)cc1 | -27.6% | –
COc1cc(C2C(=O)N(C3CCCC3)CC(=O)N2Cc2ccco2)ccc1OC(C)C (configuration not stated) | -9.22% | –
Brc1ccc(/C=C/C=N/Nc2nc3ccccc3s2)cc1 | – | 2.24 µM (active)
CCSc1nnc(-c2ccccc2NC(C)=O)c(=O)[nH]1 | -12.1% | –
CCc1cc2c(nc1CC)CCN(CC/C(C)=N/OC[C@@H](C)[C@H](OCc1ccccc1)C(C)C)C2 | -7.21% [at 11.4 µM] | –
Cc1cc(/C=C2\SC(=S)NC2=O)c(C)n1C | – | 5.01 µM (active)
Cn1cccc1C(=O)N1CCC[C@@]2(CCN(Cc3cc(C(F)(F)F)cc(C(F)(F)F)c3)C2)C1 | -13.9% | –
COc1cc(C)cc(OC)c1/C=C\C(=O)O | -6.92% [at 11.4 µM] | –
Cc1cnc(CNc2nc(-c3cccnc3)nc3ccccc23)cn1 | – | 2.51 µM (active)
NNc1nncc2ccccc12 | – | 1 µM (active)
c1ccc(C2OCC3(CO2)COC(c2ccccc2)OC3)cc1 (configuration not stated) | -11.4% | –
Cc1ncc(COP(=O)(O)O)c(C)c1O | -20.3% [at 11.4 µM] | –
COC(=O)[C@@]1(Cc2ccc(F)cc2)[C@@H]2C(=CC(=O)[C@H]2CC(=O)C(=O)N2CCCC2)CN1C(=O)c1ccccc1 | -6.64% | –
COc1ccc(N2C(N)=NC(N)=NC2(C)C)cc1 | 10.4% | –
CC(C)COP(=O)(OCC(C)C)C(O)c1ccccc1F (configuration not stated) | -3.98% | –
CCOC(=O)c1c(-c2ccccc2)nc2ccccn12 | – | 1.12 µM (active)
Cc1ccc(CNC(=O)[C@H]2C[C@@H]2[C@H](NP(=O)(c2ccccc2)c2ccccc2)c2ccccc2)c(F)c1F | -17.4% | –
c1ccc(C[C@@H](Nc2cccnc2)c2ccccc2)cc1 | – | 0.2 µM (active)
CSc1ccccc1N1CCN(C(=O)Nc2ccc3c(c2)NC(=O)CO3)CC1 | -15.6% | –
Cn1c(=O)c2[nH]c(/N=N\N3CCN(CCO)CC3)nc2n(C)c1=O | -14.7% [at 2.29 µM] | –
CCOC(=O)N1CCN(c2nc(-c3ccco3)cc(C(F)(F)F)n2)CC1 | – | 0.501 µM (active)
